The results in this text go back to PubChem BioAssay.

Calls of active or inactive are those of the source.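 Rule for the calls, unless noted: active = NADPH fluorescence slope more negative than the mean of all samples by about 3 SD, 99.7% confidence; inactive = the rest.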

A short description of experiment [1]: inhibitors of TNFa-induced NFkB p65 translocation, primary screen, imaging, HUVEC, MLSMR starter and 10KST1 sets (AID 438;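 active = inhibition above 20% together with a positive visual image hit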;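 note: compound added about 3h40 before a 20 min TNFalpha stimulation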;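 for inhibition: signal is the nuclear over cytoplasmic p65 intensity ratio per well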). Conditions: HUVEC TNFa-induced p65 nuclear translocation; cell count: measured here: nuclei count (cytotoxicity indicator), at 2.08 µM; inhibition: at 2 µM, stronger effect = higher value, 0% TNFa-plus-vehicle, 100% no-TNFa wells.
Experiment [2] can be described thus: reduction of polyQ htt aggregates in cells – imaging, exon1htt(103Q)mCFP cells, high-content imaging, primary screen (AID 483;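 active = visual image review flags a hit and inhibition of aggregation exceeds 20%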;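 note: compound exposure lasted 3 days before fixation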;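 for nuclei count: percent of the per-plate median nuclei count of sample wells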). Conditions: exon1htt(103Q)mCFP cell line, aggregate imaging, at 2 µM; inhibition of aggregation: stronger effect = higher value; nuclei count: measured here: cell count, toxicity.
Experiment [3] in a line: endothelial E-selectin expression blockers – imaging, HUVEC, immunofluorescence, MLSMR starter and 10KST1 sets, primary screen (AID 487;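 active = visually confirmed hit in the image check and inhibition above 20%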;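 for inhibition: signal is fraction of cell area covered by stained E-selectin grains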;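 for nuclei count: 100% = median nuclei count of all wells on the same plate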). Conditions: HUVEC TNFalpha-induced E-selectin immunofluorescence imaging, at 2 µM; inhibition: stronger effect = higher value; nuclei count: measured here: cell number, toxicity.
The target in experiment [4] is Voltage-gated potassium channel subunit beta-2 (Rattus norvegicus) (UniProt P62483). The experiment can be described thus: inhibitors of rat Kvbeta2 reductase activity – biochemical, NADPH fluorescence, primary screen (AID 622;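 active = fluorescence slope higher than the sample average by over 3 SD, cut at about -0.22 in these data, passing the limit was not always enough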;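 note: slope of raw intensity against log time taken from 70 to 1610 s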). Conditions: recombinant KvBeta, 4-cyanobenzaldehyde reduction, at 10 µM, stronger effect = higher value.
The target is the same in experiment [5]. The experiment is described as follows: enhancers of rat Kvbeta2 NADPH turnover – biochemical, NADPH fluorescence, primary screen (AID 623).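 Note: fluorescence intensity change per second fitted from 20 to 320 s.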 Conditions: Recombinant KvBeta, NADPH fluorescence decrease slope, 10 min; at 10 µM; stronger effect = lower value.
The target in experiment [6] is Alpha-2C adrenergic receptor (Homo sapiens) (UniProt P18825). The experiment is described as follows: compounds altering alpha2C-coupled GIRK flux – cell-based, HEK293 alpha2C/GIRK1/2, thallium flux, primary screen (AID 624;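 active = fluorescence slope after compound addition differing from the mean of all screened samples at 99.7% confidence, in either direction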;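 note: slope of fluorescence ratio to pre-addition baseline per second over 15 to 24 s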). Conditions: thallium flux BTC fluorescence, at 10 µM, actives lie on both sides.
Experiment [7] can be described thus: blockers of RIG-like receptor reporter activation – cell-based, Sendai virus stimulus, luciferase, 10K MLSCN set, TLR/RLR signaling modifier project, primary screen (AID 602276;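 active = inhibition at or above 50% at 10 µM; inactive = inhibition below 50%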;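 note: firefly luciferase from ISG56 promoter only with Renilla not read in this screen; 0% = Sendai virus plus DMSO and 100% = medium plus DMSO without virus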). Conditions: HEK293 RL24 IRF3 luciferase reporter, at 10 µM, stronger effect = higher value.
Experiment [8] in a line: TLR3 IRF3 reporter activation blockers – cell-based, poly I:C stimulus, luciferase, 10K MLSCN set, primary screen (AID 602277;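 active = inhibition of the reporter signal at or above 50%; inactive = inhibition below 50%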). Conditions: HEK293-TLR3 RL24 IRF3 luciferase reporter, at 10 µM, stronger effect = higher value.

Chain of Alpha-2C adrenergic receptor (Homo sapiens) (P18825 whole entry, looked up): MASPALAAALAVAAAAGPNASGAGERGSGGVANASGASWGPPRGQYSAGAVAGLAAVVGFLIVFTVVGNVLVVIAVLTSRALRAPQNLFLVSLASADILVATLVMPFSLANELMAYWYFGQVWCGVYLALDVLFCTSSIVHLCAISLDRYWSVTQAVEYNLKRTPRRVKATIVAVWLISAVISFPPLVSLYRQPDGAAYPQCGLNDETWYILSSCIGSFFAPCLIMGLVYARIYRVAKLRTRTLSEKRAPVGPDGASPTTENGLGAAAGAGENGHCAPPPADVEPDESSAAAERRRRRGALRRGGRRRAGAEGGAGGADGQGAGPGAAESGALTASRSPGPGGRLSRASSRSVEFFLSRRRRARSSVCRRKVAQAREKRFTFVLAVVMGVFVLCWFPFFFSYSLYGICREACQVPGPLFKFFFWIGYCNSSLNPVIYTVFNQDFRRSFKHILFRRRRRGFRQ
Chain of Voltage-gated potassium channel subunit beta-2 (Rattus norvegicus) (P62483 whole entry, looked up): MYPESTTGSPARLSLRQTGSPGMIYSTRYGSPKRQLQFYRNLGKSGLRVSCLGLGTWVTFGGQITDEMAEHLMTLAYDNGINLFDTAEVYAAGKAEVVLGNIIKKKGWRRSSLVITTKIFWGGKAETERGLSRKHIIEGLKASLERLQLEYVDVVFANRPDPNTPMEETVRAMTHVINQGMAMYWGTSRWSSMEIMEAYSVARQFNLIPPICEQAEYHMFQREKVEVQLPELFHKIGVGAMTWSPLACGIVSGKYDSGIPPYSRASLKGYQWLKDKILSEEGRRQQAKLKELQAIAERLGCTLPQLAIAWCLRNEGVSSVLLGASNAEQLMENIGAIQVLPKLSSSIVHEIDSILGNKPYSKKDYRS

As to `Cc1ccc(S(=O)(=O)N2CCCC(C(=O)NC3=NCCS3)C2)cc1` (centres undefined), the cell count in experiment [1] stood at 306. In addition, the inhibition in experiment [1] is 7.4% (inactive); in experiment [3], -27.5% (inactive); in experiment [7], 14.7% (inactive); in experiment [8], 13.5% (inactive). The inhibition of aggregation in experiment [2] was -0.7% (inactive). Moreover, the nuclei count in experiment [2] is 111%; in experiment [3] it was 106%. Also, the fluorescence slope in experiment [4] was -0.601 (inactive). Besides, the NADPH fluorescence slope in experiment [5] was -3.9e-05 (inactive). In addition, the slope in experiment [6] is 0.00373 (inactive).
As for `Cc1ccc(CNC(=O)C2CC(=O)OC23CCCC3)c(C)c1` (centres undefined), in experiment [1], the cell count is 410. Moreover, the inhibition in experiment [1] was 17.5% (inactive); in experiment [3] it was 8.3% (inactive); in experiment [7], 17.7% (inactive); in experiment [8] it was 20.9% (inactive). Further, the inhibition of aggregation in experiment [2] was -25.4% (inactive). The nuclei count in experiment [2] was found to be 104%; in experiment [3] it was 102%. Also, in experiment [4], the fluorescence slope is -0.593 (inactive). Besides, in experiment [5], the NADPH fluorescence slope was 4.6e-07 (inactive). For the same molecule, the slope in experiment [6] is 0.00501 (inactive).
On to `CCCOc1ccccc1NC(=O)c1ccc(N)cc1`, for which, in experiment [1], the cell count turned out to be 428. Also, the inhibition in experiment [1] was 7% (inactive); in experiment [3] it was -137% (inactive); in experiment [7], 11.3% (inactive); in experiment [8], 18.2% (inactive). The inhibition of aggregation in experiment [2] is 6.7% (inactive). Also, the nuclei count in experiment [2] was 106%; in experiment [3], 114%. Besides, in experiment [4], the fluorescence slope is -0.396 (inactive). Further, the NADPH fluorescence slope in experiment [5] was -4.2e-05 (inactive). Moreover, the slope in experiment [6] is 0.00363 (inactive).
Regarding `COc1ccc(CNS(=O)(=O)c2ccc3oc(C(=O)O)c(C)c3c2)cc1`, the cell count in experiment [1] was found to be 624. In addition, the inhibition in experiment [1] was -4.4% (inactive); in experiment [3], -31.4% (inactive); in experiment [7], 15.6% (inactive); in experiment [8] it was 20.3% (inactive). Also, the inhibition of aggregation in experiment [2] is -6% (inactive). The nuclei count in experiment [2] was found to be 75.2%; in experiment [3], 114%. The fluorescence slope in experiment [4] was -0.466 (inactive). In experiment [5], the NADPH fluorescence slope is 8.2e-05 (inactive). For the same molecule, in experiment [6], the slope was 0.00607 (inactive).
Regarding `CC1CCCN(S(=O)(=O)c2ccc(C(=O)Nc3nnc(-c4ccccc4Cl)o3)cc2)C1` (centres undefined), the cell count in experiment [1] came to 687. The inhibition in experiment [1] was -2.8% (inactive); in experiment [3], -16.5% (inactive); in experiment [7], 22.7% (inactive); in experiment [8] it was 25.9% (inactive). The inhibition of aggregation in experiment [2] was 10.5% (inactive). The nuclei count was 111% in experiment [2] and 110% in experiment [3]. Further, in experiment [4], the fluorescence slope was -0.468 (inactive). Moreover, the NADPH fluorescence slope in experiment [5] is -2.3e-05 (inactive). In experiment [6], the slope is 0.0065 (inactive).
As to `COc1ccccc1S(=O)(=O)Cc1ccc(C(=O)N2CCOCC2)o1`, the cell count in experiment [1] was 528. Also, the inhibition in experiment [1] is -7.1% (inactive); in experiment [3], -67.1% (inactive); in experiment [7], 1.72% (inactive); in experiment [8], 33.5% (inactive). In addition, in experiment [2], the inhibition of aggregation is 29% (inactive). Moreover, the values for the nuclei count in experiment [2] and in experiment [3] were 86.6% and 107%, respectively. Also, the fluorescence slope in experiment [4] was -0.428 (inactive). Further, in experiment [5], the NADPH fluorescence slope was -5.8e-05 (inactive). Moreover, the slope in experiment [6] is 0.00635 (inactive).
As for `CCOC(=O)N1CCC(N2C(=O)c3ccccc3C2Nc2cccnc2)CC1` (centres undefined), the cell count in experiment [1] turned out to be 592. In addition, the inhibition in experiment [1] was -4.5% (inactive); in experiment [3] it was -11.7% (inactive); in experiment [7], 7.61% (inactive); in experiment [8], -4.54% (inactive). In addition, the inhibition of aggregation in experiment [2] is -28.1% (inactive). Besides, the nuclei count in experiment [2] is 100%; in experiment [3] it was 117%. The fluorescence slope in experiment [4] is -0.6 (inactive). The NADPH fluorescence slope in experiment [5] was 4.7e-06 (inactive). Besides, in experiment [6], the slope was 0.00694 (inactive).
For `Cn1c(SCc2ccccc2)nnc1C1CCCNC1` (centres undefined), the cell count in experiment [1] amounted to 784. Further, the inhibition was -2.3% (inactive) in experiment [1], 10.3% (inactive) in experiment [3], 10.3% (inactive) in experiment [7] and 15.2% (inactive) in experiment [8]. The inhibition of aggregation in experiment [2] was 0.6% (inactive). For the same molecule, the nuclei count in experiment [2] is 100%; in experiment [3], 125%. Moreover, the fluorescence slope in experiment [4] was -0.327 (inactive). Moreover, the NADPH fluorescence slope in experiment [5] was 1.3e-05 (inactive). Besides, in experiment [6], the slope is 0.00512 (inactive).
In the case of `COCCN(CCOC)C(=O)c1sc2nc(-c3ccccc3)cn2c1C`, the cell count in experiment [1] was determined as 752. Moreover, the inhibition is -10.7% (inactive) in experiment [1], -55.5% (inactive) in experiment [3], 9.08% (inactive) in experiment [7] and 7.03% (inactive) in experiment [8]. The inhibition of aggregation in experiment [2] was -5.6% (inactive). Also, the figures for the nuclei count in experiment [2] and in experiment [3] were 119% and 127%, respectively. Besides, the fluorescence slope in experiment [4] was -0.39 (inactive). The NADPH fluorescence slope in experiment [5] was -9.4e-06 (inactive). Further, the slope in experiment [6] is 0.00336 (inactive).
With `COc1ccc(CCN2C(=O)CC(N3CCOCC3)C2=O)cc1` (centres undefined), the cell count in experiment [1] turned out to be 665. Moreover, the inhibition in experiment [1] was -1.8% (inactive); in experiment [3], -57% (inactive); in experiment [7] it was 4.57% (inactive); in experiment [8], -0.756% (inactive). Besides, in experiment [2], the inhibition of aggregation was -7.6% (inactive). The nuclei count is 100% in experiment [2] and 102% in experiment [3]. Further, the fluorescence slope in experiment [4] is -0.496 (inactive). In addition, the NADPH fluorescence slope in experiment [5] is -6.6e-05 (inactive). Besides, the slope in experiment [6] was 0.00402 (inactive).
With `Cc1cc(C)c2c(n1)nn1c(NCCCN3CCOCC3)cc(C)nc21`, the cell count in experiment [1] came out at 484. The inhibition in experiment [1] was -4.5% (inactive); in experiment [3], -19.1% (inactive); in experiment [7], 8.42% (inactive); in experiment [8], 21.2% (inactive). Also, the inhibition of aggregation in experiment [2] is 11.5% (inactive). In addition, the results for the nuclei count in experiment [2] and in experiment [3] were 119% and 114%, respectively. Moreover, in experiment [4], the fluorescence slope is -0.509 (inactive). For the same molecule, in experiment [5], the NADPH fluorescence slope is -1.9e-05 (inactive). For the same molecule, the slope in experiment [6] is 0.00545 (inactive).
As to `CCN(CCCNC(=O)C1CCCN(S(=O)(=O)c2cnc[nH]2)C1)c1ccccc1` (centres undefined), the cell count in experiment [1] came to 611. In addition, the inhibition was 21.8% (inactive) in experiment [1], -91.6% (inactive) in experiment [3], 5.83% (inactive) in experiment [7] and 7.07% (inactive) in experiment [8]. For the same molecule, the inhibition of aggregation in experiment [2] is -4.7% (inactive). Also, the nuclei count turned out to be 100% in experiment [2] and 142% in experiment [3]. Further, in experiment [4], the fluorescence slope was -0.507 (inactive). For the same molecule, the NADPH fluorescence slope in experiment [5] was -2.4e-05 (inactive). Also, the slope in experiment [6] is 0.00623 (inactive).
Take `CCOC(=O)CSc1nn(C)c(=S)s1`: in experiment [1], the cell count amounted to 723. Besides, the inhibition in experiment [1] was 0.6% (inactive); in experiment [3], -19.1% (inactive); in experiment [7] it was 3.99% (inactive); in experiment [8], 21.1% (inactive). For the same molecule, in experiment [2], the inhibition of aggregation was -4.4% (inactive). Further, the nuclei count in experiment [2] was found to be 108%; in experiment [3] it was 104%. In experiment [4], the fluorescence slope was -0.573 (inactive). In addition, the NADPH fluorescence slope in experiment [5] was -1.7e-05 (inactive). In addition, the slope in experiment [6] is 0.00733 (inactive).
In the case of `COC(=O)C1CCN(C(=O)CN2C(=O)NC(CCc3ccccc3)C2=O)CC1` (centres undefined), the cell count in experiment [1] turned out to be 552. The inhibition was -9.6% (inactive) in experiment [1], -16.4% (inactive) in experiment [3], -17.8% (inactive) in experiment [7] and -13.6% (inactive) in experiment [8]. For the same molecule, the inhibition of aggregation in experiment [2] is -7.5% (inactive). Besides, the nuclei count in experiment [2] was 95.7%; in experiment [3] it was 110%. Besides, the fluorescence slope in experiment [4] is -0.542 (inactive). Moreover, the NADPH fluorescence slope in experiment [5] was -2.6e-05 (inactive). In addition, the slope in experiment [6] is 0.00516 (inactive).
